Measured values: PubChem BioAssay AID1508622 (National Center for Advancing Translational Sciences (NCATS), 2021)
Calls of active or inactive are those of the source. Calls come from the whole dose curve; as a rule, active = well fitted activation curve with a large enough effect; inconclusive = small, poorly fitted or top-dose-only effect; inactive = no such curve, though single readings can be large or run the other way.

test: Confirmatory qHTS for Identification of Small Molecule Activators of Huntingtin-Antisense Promoter Activity; conditions: HEK293 HTT-AS promoter firefly luciferase reporter, 24 h; series mostly up to 57.5 µM; activity change, positive = activation: at the top concentration
Outline: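 Plated reporter HEK293 cells (24 h) received library compounds at up to 57.5 uM final or 50 uM PTC124, incubated 24 h at 37C; firefly luciferase luminescence was then recorded with Dual-Glo reagent.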

Activity change, positive = activation, inactive:
COc1cc(NC(=O)Cn2c(=O)oc3cc(S(=O)(=O)N4CCCCCC4)ccc32)cc(OC)c1 -39.7%
COc1ccc(-c2nc3sc(CCNS(=O)(=O)c4ccccc4)c(C)n3n2)cc1 -7.69%
CCc1ccc(NC(=O)c2ccc(F)c(S(=O)(=O)N3CCN(c4cc(C)ccc4C)CC3)c2)cc1 -15.1%
Cc1ccccc1CN1CCc2nc(N3CCN(c4ccccn4)CC3)ncc2C1 -38.9%
Cc1cccc(-c2nc3scc(CCNS(=O)(=O)c4ccc(Oc5ccccc5)cc4)n3n2)c1 -93.6%
COc1cc2ccccc2cc1C(=O)N1CCN(c2nc3ccc(F)cc3s2)CC1 -89.3%
Cc1cc(NC(=O)CN(C)S(=O)(=O)c2ccc3c(c2)CCC(=O)N3)ccc1Br -43.3%
CCCCOc1ccc(CNC(=O)c2cc3n(n2)CCCN(Cc2ccc(C)cc2)C3=O)cc1 -89.4%
COC(=O)C1CCN(S(=O)(=O)c2ccc(N3CCCCS3(=O)=O)cc2)CC1 -35.7%
CCOc1ccc(N(Cc2ccccc2)C(=O)c2nc(SC)ncc2Cl)cc1 -31%
Cc1noc2ncnc(NCc3cccc(Cl)c3)c12 -40%
Cc1ccc(-n2ccnc(NCCc3ccc(S(N)(=O)=O)cc3)c2=O)c(C)c1 -32.3%
Cc1ccc(C)c(NC(=O)CSc2nnc(-c3cc4occc4n3C)n2-c2ccccc2C)c1 -19.7%
COc1ccc(C2=CC(c3ccccc3Cl)n3nc(-c4ccc(Cl)cc4)nc3N2)cc1 (centres undefined) -11.4%
COc1ccccc1CCNC(=O)C(=O)NCC(c1cccs1)S(=O)(=O)c1ccccc1 (centres undefined) -27%
Fc1ccc(-c2csc(=Nc3cccc(C(F)(F)F)c3)n2Cc2ccc3c(c2)OCO3)cc1 -30.8%
CN[C@H]1[C@@H](O)[C@@H]2O[C@@H]3O[C@H](C)CC(=O)[C@]3(O)O[C@@H]2[C@@H](NC)[C@H]1O -0.802%
Cc1cc(C)cc(OCCn2c(C3CC(=O)N(c4ccccc4Cl)C3)nc3ccccc32)c1 (centres undefined) -37.7%
Cc1ccc(NC(=O)c2ccc(F)c(S(=O)(=O)N3CCc4ccccc4C3)c2)cc1F -91.6%
O=C(CCNS(=O)(=O)c1ccc2c(c1)CCN2C(=O)C1CC1)N1CCN(c2ccc(F)cc2)CC1 -24.2%
CC(=O)c1ccc(NC(=O)c2ccc(-c3nc(CSc4ccc(C)cc4)c(C)o3)cc2)cc1 -63.7%
COc1ccc(OC)c(CNS(=O)(=O)c2ccc3[nH]c4c(c3c2)CCCCC4)c1 -83.3%
Cc1ccc(Cl)cc1N1CCN(C(=O)c2ccc3c(c2)N(Cc2ccc(F)cc2)CCS3)CC1 -36.5%
CCSc1ncc(Cl)c(C(=O)Nc2ccc(S(=O)(=O)N3CCC(C)CC3)cc2)n1 -34.4%
CCN(c1ccccc1)S(=O)(=O)c1cc(C(=O)Nc2ccc(Br)cc2)ccc1F -66.2%
COc1cccc(NC(CNS(=O)(=O)c2ccc(Cl)cc2)c2ccccc2)c1 (centres undefined) -76.1%
CCOc1ccccc1NC(=O)c1ccc(F)c(S(=O)(=O)N2CCN(c3ccc(F)cc3)CC2)c1 -32.4%
COc1cc(NC(=O)NC(C)c2c(-n3cccc3)sc3c2CCCC3)cc(OC)c1OC (centres undefined) -35.3%
O=C(NCC1CCN(Cc2ccccc2F)CC1)Nc1ccc(F)c(Cl)c1 -26.2%
CCCN(c1ccccc1CC)S(=O)(=O)c1ccc2c(c1)CC(C)N2C(=O)C1CC1 (centres undefined) -79.9%
CCOc1ccc(C(=O)NCC(c2ccc3c(c2)OCO3)N2CCN(c3ccccc3F)CC2)cc1 (centres undefined) -8.64%
CSc1cccc(NC(=O)C2CCN(S(=O)(=O)c3ccc4[nH]c5c(c4c3)CCCCC5)CC2)c1 -16.3%
Cc1nc(N2CCCC2)ncc1C(=O)Nc1ccc(OC(F)(F)F)cc1 -33.4%
O=C(O)c1ccc2c(c1)N(Cc1ccc(F)cc1)C(=O)c1ccccc1S2=O (centres undefined) -12.5%
O=C(Nc1ccc(F)c(Cl)c1)C1CCN(S(=O)(=O)c2ccc3c(c2)CCCN3C(=O)C2CCC2)CC1 -22.8%
COc1ccc(C(=O)Oc2c(Sc3ccccc3)c(C)nn2-c2ccccc2)c(OC)c1 -31.5%
Cc1ccc2nc(CSc3nnc(NC(=O)COc4ccccc4)s3)cc(=O)n2c1 17.1%
COc1ccccc1NC(=O)CSc1nnc2c(n1)[nH]c1ccccc12 -24.4%
O=S(=O)(NCCc1csc2nc(-c3ccccc3)nn12)c1ccc(Oc2ccccc2)cc1 -94.1%
